Results on 108 compounds are retold here after PubChem BioAssay AID1347404 (Pan Lab, Icahn School of Medicine at Mount Sinai, 2020).

Screen size: about 140,000 compounds; about 860 (0.61%) were called active. The sample as a whole holds a higher share of actives than the screen did. A number with no mark means an inactive call. Cut-off read from the data, not from the text of the source: active = inhibition above about 25%; inactive = the rest.

E3 ubiquitin-protein ligase RBX1 (Homo sapiens) + Cullin-1 (Homo sapiens), sequence (P62877 whole entry, looked up): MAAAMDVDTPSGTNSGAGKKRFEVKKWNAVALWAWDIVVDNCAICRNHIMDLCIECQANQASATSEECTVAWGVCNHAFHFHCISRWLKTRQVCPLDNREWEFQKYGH
E3 ubiquitin-protein ligase RBX1 (Homo sapiens) + Cullin-1 (Homo sapiens), sequence (Q13616 whole entry, looked up): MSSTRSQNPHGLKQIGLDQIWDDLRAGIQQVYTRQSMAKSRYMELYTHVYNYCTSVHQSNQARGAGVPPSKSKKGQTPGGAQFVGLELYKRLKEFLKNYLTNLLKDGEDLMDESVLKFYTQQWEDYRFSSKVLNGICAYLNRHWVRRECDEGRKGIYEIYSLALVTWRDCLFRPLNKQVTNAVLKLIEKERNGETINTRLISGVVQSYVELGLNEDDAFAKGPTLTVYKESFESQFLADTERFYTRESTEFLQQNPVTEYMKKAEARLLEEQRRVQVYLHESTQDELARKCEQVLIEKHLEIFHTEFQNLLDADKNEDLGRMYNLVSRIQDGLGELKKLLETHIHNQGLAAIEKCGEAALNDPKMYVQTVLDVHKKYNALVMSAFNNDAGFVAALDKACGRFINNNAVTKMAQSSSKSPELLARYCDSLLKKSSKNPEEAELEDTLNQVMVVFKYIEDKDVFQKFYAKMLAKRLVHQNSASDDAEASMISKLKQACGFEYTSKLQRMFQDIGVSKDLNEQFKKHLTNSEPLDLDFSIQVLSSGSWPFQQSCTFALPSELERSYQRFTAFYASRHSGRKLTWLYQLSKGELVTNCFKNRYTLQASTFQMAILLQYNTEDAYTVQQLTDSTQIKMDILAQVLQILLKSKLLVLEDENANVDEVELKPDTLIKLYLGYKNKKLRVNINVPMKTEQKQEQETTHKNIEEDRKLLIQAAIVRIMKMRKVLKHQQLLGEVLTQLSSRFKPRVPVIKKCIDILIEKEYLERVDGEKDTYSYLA

This assay addresses E3 ubiquitin-protein ligase RBX1 (Homo sapiens) + Cullin-1 (Homo sapiens) (UniProt P62877+Q13616). Put plainly: blocks human RBX1-Cullin-1 di-ubiquitin formation (AID 1347404). Conditions: in vitro K48 di-Ub FRET, acceptor:donor ratio, 45 min; at 10 µM; stronger effect = higher value.
Consider `CCC(NC1CCN(c2nc(C)c3cc(C)c(C)cc3n2)CC1)c1ccncc1` (stereo not drawn), for which the inhibition was 57.6% (active).

As to `CCOC(=O)C(C(=O)OCC)c1ccc(OC)cc1[N+](=O)[O-]`, the inhibition is 2.12%.

As for `Cc1ccc(C2Oc3ccccc3C3CC(c4cccs4)=NN32)o1` (stereo not drawn), the inhibition was 0.171%.

In the case of `CCCCc1nnc(SCC2=Nc3ccc(F)cc3C(=O)C2)n1C`, the inhibition is -6.52%.

In the case of `COc1cccc(CC2(CO)CCN(C(=O)c3cnn(C(C)C)c3)CC2)c1`, the inhibition is 4.94%.

As to `CCOC(=O)C1=C(C)N=c2s/c(=C\c3cc(C)n(-c4ccc(Br)cc4)c3C)c(=O)n2C1c1ccccc1Cl` (stereo not drawn), the inhibition was -10.4%.

In the case of `CN1C(=O)C(C(=NCc2ccccc2)c2nn[nH]n2)C(=O)c2ccccc21` (stereo not drawn), the inhibition was 2.67%.

For `Cc1ccc(C)c(-n2nnc(C(=O)Nc3ccc(N4CCN(C)CC4)cc3)c2C)c1`, the inhibition was 12.2%.

With `O=c1cc(Cl)c2ccccc2o1`, the inhibition is -4.6%.

With `CCOC(=O)C1=c2s/c(=C/c3ccc(Cl)cc3)c(=O)n2C(=N)C(C(=O)OC)C1c1ccc(Cl)cc1` (stereo not drawn), the inhibition was -2.16%.

As to `Cc1cc(C(=O)O)ccc1NCc1ccccc1`, the inhibition was 15.3%.

On to `Cc1cc2nc(N3CCC(C(=O)NC45CC6CC(CC(C6)C4)C5)CC3)nc(C)c2cc1C`, for which the inhibition is 17.1%.

As for `Nc1nnnn1/N=C/c1ccc([N+](=O)[O-])o1`, the inhibition is 5.46%.

Take `O=C(CSc1nc2scc(-c3ccccc3)c2c(=O)n1-c1ccccc1)c1ccccc1F`: the inhibition is 8.07%.

For `Fc1cc(Br)cc2c1NC(c1ccccc1C(F)(F)F)C1CC=CC21` (stereo not drawn), the inhibition is 1.76%.

`CCN1C(=O)C(=Cc2ccc(-c3ccccc3)o2)C(=O)N(CC)C1=S`: the inhibition was -2.58%.

As for `COc1cc(/C=C2\C(=N)N3N=C(Cc4cccs4)SC3=NC2=O)cc(OC)c1OC`, the inhibition is 6.55%.

Regarding `COCCN(C)C(=O)c1cc(NC(=O)c2ccccc2)cc2ncn(C3CCCC3)c12`, the inhibition is 12.6%.

In the case of `Cc1c(/C=N/NC(=O)CSc2nc3ccccc3s2)c2ccccc2n1C`, the inhibition is 5.36%.

On to `CCOc1ccc(-n2c(Sc3c(N)c4c5c(sc4[nH]c3=O)CCC5)nnc2-c2nn(C)c(C)c2Cl)cc1`, for which the inhibition was -4.22%.

Take `CCCNC(=O)c1nnn(-c2ccc(C)cc2)c1C`: the inhibition was 2.76%.

With `c1ccc(-c2oc(-c3ccccc3)c(-c3ccccc3)c2-c2ccccc2)cc1`, the inhibition was -5.11%.

In the case of `COc1cccc(C(=O)NC2(C(F)(F)F)C(=O)N=C3C2C(=O)NC(=O)N3c2ccc(C)cc2)c1` (stereo not drawn), the inhibition is -7.22%.

As for `Cc1ccccc1Cn1cc(C(=O)N2CCN(C3CCCC3)CC2)nn1`, the inhibition was 14.7%.

As for `C=CCn1c(SCC(=O)c2ccccc2)nc2ccccc2c1=O`, the inhibition was 2.49%.

In the case of `COC(=O)C1=C(C)O[C@]23CCC[C@]12CC(=O)C3`, the inhibition is 2.4%.

Regarding `COCCCN1C(=O)CC(CC(=O)N2CCN(C)C(c3ccccc3)C2)(c2ccccc2OC)C1=O` (stereo not drawn), the inhibition is 9.56%.

As for `CC1(C)CC(=O)C(=Cc2c[nH]c3ccccc23)C(=O)C1`, the inhibition was -0.144%.

On to `O=C(Nc1ccc(S(=O)(=O)O)c2cc(S(=O)(=O)O)cc(O)c12)c1ccccc1`, for which the inhibition was 63.3% (active).

For `CCOc1cccc2c1N[C@@H](c1ccc(C(=O)O)cc1)[C@H]1CC=C[C@@H]21`, the inhibition was 68.9% (active).

Take `COc1ccc(-c2cc(-c3ccc(C)cc3)nc3sc(C(=O)Nc4ccc(C)cc4C)c(N)c23)cc1OC`: the inhibition was 7.9%.

With `COc1cc(C(=O)N/N=C(/C)c2cccnc2)cc(OC)c1OC`, the inhibition is -15.1%.

As to `CN1CCC(N2CCCC2C(=O)Nc2ccc(-c3cccc(F)c3)cc2)CC1` (stereo not drawn), the inhibition is -3.33%.

On to `CNCC#CCOc1ccccc1C(C)(C)C`, for which the inhibition was -2.15%.

With `Cc1cccc(C(=O)Nc2ccc(C)cc2C)c1`, the inhibition is -1.04%.

As to `Cc1nn(-c2ccccc2)c(Cl)c1C1c2c(n[nH]c2-c2ccccc2)OC(=N)C1C#N` (stereo not drawn), the inhibition was -6.2%.

With `Cc1[nH]nc2c1C(c1cccc(OCc3ccccc3Cl)c1)C(C#N)C(=N)O2` (stereo not drawn), the inhibition was -9.52%.

Regarding `CCOC(=O)C1C(C)=NC(=O)NC1c1cn(-c2ccccc2)nc1-c1ccc(Cl)cc1` (stereo not drawn), the inhibition is -6.88%.

As for `CCN=C1CC=C(Br)C=C(C(=O)/C=C/c2ccccc2OC)C1=O`, the inhibition is 101% (active).

Regarding `Cc1ccc(C(=O)Nc2ccc(-c3nnc(SCC(=O)Nc4ccc(F)cc4)n3C)cc2)cc1`, the inhibition is 2.28%.

With `CCOc1ccc(Cl)cc1S(=O)(=O)N1CCCCC1C` (stereo not drawn), the inhibition was 3.07%.

Consider `CCNC(=O)N1CCNC(=O)C1CC(=O)N1CCN(c2ccc(OC)cc2)CC1` (stereo not drawn), for which the inhibition was 16.6%.

On to `COc1cc(OC)c(OC)cc1CN1CC[C@@H](N2CCC(O)CC2)[C@H](O)C1`, for which the inhibition was 13%.

For the compound `CC(O)c1cn(C2CCN(c3nc4ccccc4s3)CC2)nn1` (stereo not drawn), the inhibition is 4.88%.

Regarding `COc1ccc(-c2n[nH]c(=O)c3ccccc23)cc1`, the inhibition was 0.605%.

As to `Cc1c(CN2CCc3[nH]nc(-c4cccc(F)c4)c3C2)cnn1C`, the inhibition is 8.08%.

Turning to `CC(C(=O)O)N1C(=O)/C(=C/c2ccc(N(C)C)cc2)SC1=S` (stereo not drawn), the inhibition is 52.9% (active).

Consider `CCn1cc(/C=C2\SC(=O)N(CC(=O)Nc3cccc(C)c3)C2=O)c2ccccc21`, for which the inhibition was 0.178%.

As for `Cc1cc(Oc2cc(-n3[nH]c(=O)c4ccccc4c3=O)nc(-c3ccccc3)n2)cc(C)c1Cl`, the inhibition was 7.28%.

Turning to `Cn1c(CC(=O)c2ccc(F)cc2)nccc1=O`, the inhibition was 2.65%.

Consider `CCOC(=O)C1=C(C)N=c2s/c(=C\c3ccc(N(CC)CC)cc3O)c(=O)n2C1c1ccc(Br)cc1` (stereo not drawn), for which the inhibition is 49.4% (active).

For `CCc1ccc(-c2cc(C(F)(F)F)n3nc(C(=O)N(C)Cc4cnn(C)c4C)cc3n2)s1`, the inhibition was -10.3%.

On to `COc1ccccc1-c1nc(CN2CCCC2c2n[nH]c(=O)[nH]2)c(C)o1` (stereo not drawn), for which the inhibition is -4.69%.

As for `O=C(c1ccc2c(c1)C1C=CCC1C(c1ccccc1)N2)N1CCOCC1` (stereo not drawn), the inhibition is -11.2%.

On to `COc1ccc(/C=C/C(=O)c2cc3ccccc3oc2=O)c(OC)c1`, for which the inhibition is -5.94%.

With `CCOC(=O)c1cnc2c(C)cc(Cl)cc2c1N1CCN(Cc2ccccc2)CC1`, the inhibition was -3.19%.

Consider `O=C(/C=C/c1ccc([N+](=O)[O-])o1)c1ccco1`, for which the inhibition was -10.2%.

`COc1ccc(C(Nc2cc(C)ccn2)c2ccc3cccnc3c2O)c(OC)c1OC` (stereo not drawn): the inhibition was 2.02%.

For the compound `Cc1ccc(Cl)cc1N1CCN(C(=O)C23CC4CC(CC(C4)C2)C3)CC1`, the inhibition was -7.78%.

For the compound `CCOc1cc(Br)c(Br)c(C=Nc2cccc(NC(=O)c3ccc(Cl)cc3Cl)c2)c1O`, the inhibition was 13.5%.

Turning to `CCN(CC1CCCN(CCc2cccc(OC)c2)C1)C1CCN(C(C)=O)CC1` (stereo not drawn), the inhibition was -12.6%.

Consider `O=C(c1ccco1)N(Cc1cccs1)c1ccc(O)cc1`, for which the inhibition was -0.924%.

Consider `CC1=NC(=O)C(C#N)=C(C)C1CSCc1ccco1` (stereo not drawn), for which the inhibition is 0.332%.

As for `O=C(O)c1ccc2c(c1)[C@@H]1C=CC[C@@H]1[C@H](c1ccc3c4c(cccc14)CC3)N2`, the inhibition was 99.3% (active).

With `CCN(CC1CCN(C2CCN(C)CC2)CC1)C(=O)c1occc1C`, the inhibition is 9.69%.

As to `Cn1c(=O)c2c(nc(SCC(=O)Nc3ccc(OC(F)(F)F)cc3)n2Cc2cccc(Cl)c2)n(C)c1=O`, the inhibition was 10%.

Take `CC(=O)Nc1cc(C)ccc1[N+](=O)[O-]`: the inhibition is -2.27%.

`Clc1ccc(-c2csc(NN=C3c4ccccc4-c4ccccc43)n2)cc1`: the inhibition is -3.38%.

For `CN(C)/C=C/c1c(C#N)c(=O)oc2ccccc12`, the inhibition was 9.69%.

For `O=C(OCc1ccccc1)c1cncc(Br)c1`, the inhibition was -7.74%.

As to `COc1cc(C(=O)O)ccc1OC(=O)C1CCCCC1`, the inhibition was 2.41%.

Turning to `Oc1ccc2oc(SCCOCCOCCOCCSc3cc4cc(O)ccc4o3)cc2c1`, the inhibition was 0.44%.

For `C=CCC(=O)N1CCC(C2CCN(Cc3cccnc3)CC2)C1` (stereo not drawn), the inhibition is 0.333%.

Turning to `CCOc1cc(/C=C2/SC(=O)N(C(C)C)C2=O)ccc1O`, the inhibition was -0.43%.

In the case of `CCCc1sc(-n2c(C)cc(/C=C3/C(=O)NC(=S)N(C)C3=O)c2C)c(C#N)c1C`, the inhibition is 76.1% (active).

With `COc1ccc2nc(SCC#CCSc3nc4ccc(OC)cc4[nH]3)[nH]c2c1`, the inhibition was 7.63%.

On to `Cc1cc(N2C(=O)C(=O)C(C(=O)c3ccc(F)cc3)C2c2ccccc2)no1` (stereo not drawn), for which the inhibition is -4.72%.

Regarding `CCCC(=O)NC(=S)Nc1ccccc1Sc1ncnc2scc(-c3ccccc3)c12`, the inhibition was 3.87%.

For the compound `Cc1ccc(C2=NN3C(=N)/C(=C/c4ccco4)C(=O)N=C3S2)cc1`, the inhibition was 34.8% (active).

Turning to `CCN(CC)C(=O)CSc1nc2sc3c(c2c(=O)n1C)CCC3`, the inhibition is 1.01%.

`CSc1ccc(C2C3=C(CCCC3=O)OC(=N)C2C#N)cc1` (stereo not drawn): the inhibition is 3.66%.

For `Cc1ccccc1CS(=O)(=O)N1CCC(Cc2ccccc2)CC1`, the inhibition is 8.78%.

For the compound `CCn1c2ccccc2c2cc(C=Nc3cccc(Cl)c3C)ccc21`, the inhibition was -4.47%.

Regarding `O=C(NC1CCCN(CCc2ccccc2)C1)c1cccc(N2CCOCC2)c1` (stereo not drawn), the inhibition was 5.73%.

Regarding `COCCNC(=O)C1CCN(c2nc(C)c3cc(C)c(C)cc3n2)CC1`, the inhibition is -4.41%.

For `CCC(C)C(=O)Nc1ccc(I)cc1` (stereo not drawn), the inhibition was 3.94%.

For `Nc1c(S(=O)(=O)O)cc(Nc2ccc(-c3ccc(Nc4cc(S(=O)(=O)O)c(N)c5c4C(=O)c4ccccc4C5=O)cc3)cc2)c2c1C(=O)c1ccccc1C2=O`, the inhibition was 94.8% (active).

For the compound `Brc1ccc(C#Cc2cccs2)cc1`, the inhibition is -4.29%.

For the compound `COc1ccccc1C(=O)Nc1ccnn1C1CCN(Cc2nccn2C)CC1`, the inhibition was 9.37%.

As to `CC(Oc1ccc(F)cc1)C(=O)NC(C)c1ccccc1` (stereo not drawn), the inhibition was -5.33%.

With `Cc1cnc(Sc2nccn2C)c([N+](=O)[O-])c1`, the inhibition is -1.03%.

Take `C=CCNC(=O)C1CCN(S(=O)(=O)N(C)C)CC1`: the inhibition was 8.77%.

For the compound `O=C(c1nn2c(C(F)(F)F)c3c(nc2c1Cl)-c1ccccc1CC3)N1CCN(c2ccc(F)cc2)CC1`, the inhibition was -4.56%.

`O=C(CC1C(=O)NCCN1CCc1ccccc1)NCCCn1ncc2ccccc21` (stereo not drawn): the inhibition is 0.369%.

For `CN(C)S(=O)(=O)N1CCC(C(=O)Nc2ccc(Cl)c(C(F)(F)F)c2)CC1`, the inhibition is 6.61%.

Turning to `COc1ccc(N2C(S)=C(C#N)C(=O)NC2c2ccc(-c3ccccc3Cl)o2)cc1` (stereo not drawn), the inhibition is 24.9%.

For `COC(=O)COc1ccc(/C=N/NC(=O)c2ccc(N(Cc3ccccc3Cl)S(C)(=O)=O)cc2)cc1`, the inhibition is -4.5%.

On to `COC(=O)c1ccc2c(c1)C1C=CCC1C(c1cccc([N+](=O)[O-])c1)N2` (stereo not drawn), for which the inhibition was 5.03%.

Take `O=C(O)c1cc(-c2ccc(CC3=NC(=S)N(c4ccc(Cl)cc4)C3=O)o2)ccc1Cl`: the inhibition is 101% (active).

`CCOC(=O)c1cc(N2C(=O)c3cccc4cccc(c34)C2=O)ccc1Cl`: the inhibition is -1.46%.

Turning to `COCCN(CC1CCN(Cc2ccccc2F)CC1)C(=O)CCCN1CCCCC1=O`, the inhibition was 14.5%.

`CC(C)(C)NS(=O)(=O)c1ccc(NC(=O)C2CCCO2)cc1` (stereo not drawn): the inhibition is -1.62%.

As for `Cc1ccc(N=C/C=C/c2ccc([N+](=O)[O-])cc2)cc1`, the inhibition was 6.74%.

For `C=CCN1C(=O)N=C(Cc2ccc(-c3cccc(F)c3)o2)C1=O`, the inhibition is 2%.

For `C#CCOc1ccc(/C=C2\SC(=S)N(c3cccc(C(=O)O)c3)C2=O)cc1OC`, the inhibition is -1.21%.

In the case of `Nc1nc2c(ncn2S(=O)(=O)c2ccc(C(=O)O)cc2)c(=O)[nH]1`, the inhibition was 7.51%.

`Nc1c(C(=O)Nc2ccc(F)c(Cl)c2)sc2nc(-c3ccc(F)cc3)ccc12`: the inhibition is -0.694%.

As to `Cc1cc(/C=C2\C(=O)NC(=S)N(c3ccc(Cl)cc3)C2=O)c(C)n1-c1ccccc1`, the inhibition was 1.69%.

Usually inhibition stands for the drop in the measured response relative to a control, in per cent.
